A short description of assay [1]: qHTS RealTime-Glo MT Cell Viability Assay in HEK293 cells - 16 hour (AID 1224872). Also: nearly all actives have a fitted effect of over 50% in size. Also: potency is read from the fitted curve at half-maximal effect. As to activity change, negative = cytotoxicity: top concentration of the series differs between compounds. Put shortly:
(§1)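 Nonlytic real-time viability readout: viable cells convert prosubstrate to NanoLuc substrate, giving luminescence proportional to live cell number. HEK293, 600 cells/well, compound added after 5 h, continuous culture at 37 C.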
On the technique in general: In qHTS, concentration-response curves come from the screen itself.

Assay [2] is described as follows: qHTS RealTime-Glo MT Cell Viability Assay in HepG2 cells - 8 hour (AID 1224873). Also: nearly all actives have a fitted effect of over 55% in size. Put shortly:
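Real-time viability: cells seeded at 600 per well together with NanoLuc and cell-permeant prosubstrate, compounds added after 5 h incubation. Luminescence tracked at 0, 8, 16, 24, 32 and 40 h of exposure.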

Assay [3] in a line: qHTS RealTime-Glo MT Cell Viability Assay in HEK293 cells - 40 hour (AID 1224874). Also: nearly all actives have a fitted effect of over 50% in size. Also: potency is read from the fitted curve at half-maximal effect. Particulars: RealTime-Glo luminescence; max response: hits give low values. The method in brief: (§2)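 Luminescence, which tracks viable cell number through reduction of the prosubstrate to a NanoLuc substrate, was read over continuous 37 C culture. Cells (600/well) were premixed with reagent and rested 5 h before 23 nL of compound in DMSO was pinned.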

Assay [4] can be described thus: A CellTox Green Cytotoxicity Assay to monitor cytotoxicity in HEK293 cells - 24 hour (AID 1224875). Also: series mostly up to about 77 µM; nearly all actives have a fitted effect of over 45% in size. The method in brief: (§3)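 Fluorescence from a DNA-binding dye excluded by viable cells was measured repeatedly in the same HEK293 wells (600 cells/well) during continuous compound exposure at 37 C. Each assay gives one read point: 0, 8, 16, 24, 32 or 40 h.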
Assay [5] in a line: A CellTox Green Cytotoxicity Assay to monitor cytotoxicity in HepG2 cells - 16 hour (AID 1224876). Also: nearly all actives have a fitted effect of over 45% in size. Put shortly:
(§4)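 Real-time cytotoxicity: fluorescence of a cell-impermeant cyanine dye binding DNA of dead HepG2 cells, measured repeatedly (0–40 h) during compound exposure at 37 C. Cells seeded 600/well with reagent, dosed after 5 h.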

A short description of assay [6]: qHTS RealTime-Glo MT Cell Viability Assay in HepG2 cells - 32 hour (AID 1224877). Also: nearly all actives have a fitted effect of over 55% in size. Put shortly:
(§5)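 Luminescence read-out: viable HepG2 cells reduce a prosubstrate to a NanoLuc substrate, giving a signal proportional to live cell number. Reads taken at 0, 8, 16, 24, 32 and 40 h of compound exposure at 37 C.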

The nature of assay [7]: A CellTox Green Cytotoxicity Assay to monitor cytotoxicity in HepG2 cells - 24 hour (AID 1224878). Also: nearly all actives have a fitted effect of over 45% in size. The method in brief:
as §4

Assay [8] is described as follows: A CellTox Green Cytotoxicity Assay to monitor cytotoxicity in HepG2 cells - 40 hour (AID 1224879). Also: nearly all actives have a fitted effect of over 40% in size. Also: potency is read from the fitted curve at half-maximal effect. Put shortly: as §4
Assay [9] can be described thus: qHTS RealTime-Glo MT Cell Viability Assay in HEK293 cells - 0 hour (AID 1224880). Also: top concentration of the series differs between compounds; nearly all actives have a fitted effect of over 45% in size. Put shortly:
as §2

Assay [10] can be described thus: A CellTox Green Cytotoxicity Assay to monitor cytotoxicity in HEK293 cells - 32 hour (AID 1224881). Also: nearly all actives have a fitted effect of over 40% in size. Put shortly: as §3
Assay [11] is described as follows: A CellTox Green Cytotoxicity Assay to monitor cytotoxicity in HepG2 cells - 0 hour (AID 1224882). Also: nearly all actives have a fitted effect of over 35% in size. The method in brief: as §4
Assay [12] in a line: A CellTox Green Cytotoxicity Assay to monitor cytotoxicity in HepG2 cells - 32 hour (AID 1224883). Also: nearly all actives have a fitted effect of over 50% in size. Put shortly:
as §4

Assay [13] is described as follows: A CellTox Green Cytotoxicity Assay to monitor cytotoxicity in HEK293 cells - 8 hour (AID 1224884). Also: nearly all actives have a fitted effect of over 35% in size. Put shortly: as §3
Assay [14] in a line: qHTS RealTime-Glo MT Cell Viability Assay in HepG2 cells - 16 hour (AID 1224885). Also: nearly all actives have a fitted effect of over 50% in size. The method in brief:
as §5

Assay [15] is described as follows: qHTS RealTime-Glo MT Cell Viability Assay in HEK293 cells - 24 hour (AID 1224886). Also: nearly all actives have a fitted effect of over 50% in size. Also: potency is read from the fitted curve at half-maximal effect. As to activity change, negative = cytotoxicity: top concentration of the series differs between compounds. The method in brief:
as §1

Assay [16] in a line: qHTS RealTime-Glo MT Cell Viability Assay in HEK293 cells - 8 hour (AID 1224887). Also: nearly all actives have a fitted effect of over 50% in size. Also: potency is read from the fitted curve at half-maximal effect. As to activity change, negative = cytotoxicity: top concentration of the series differs between compounds. The method in brief: as §2
Assay [17] in a line: A CellTox Green Cytotoxicity Assay to monitor cytotoxicity in HEK293 cells - 16 hour (AID 1224888). Also: nearly all actives have a fitted effect of over 35% in size. Put shortly: as §3
Assay [18] in a line: A CellTox Green Cytotoxicity Assay to monitor cytotoxicity in HepG2 cells - 8 hour (AID 1224890). Also: nearly all actives have a fitted effect of over 45% in size. The method in brief: as §4
The nature of assay [19]: qHTS assay to identify small molecule antagonists of the estrogen receptor alpha (ER-alpha) signaling pathway using the BG1 cell line in the presence of 0.1 nM 17-beta-estradiol - cell viability counter screen (AID 1259241). Also: nearly all actives have a fitted effect of over 40% in size. The method in brief:
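Live-cell protease activity (CellTiter-Fluor fluorescence, 30 min) was read in the same wells after VM7Luc4E2 cells had been exposed to compounds with 0.1 nM 17beta-estradiol for 22 hr at 37C.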

Assay [20] in a line: qHTS RealTime-Glo MT Cell Viability Assay in HepG2 cells - 0 hour (AID 1224889). Also: nearly all actives have a fitted effect of over 50% in size. The method in brief: as §5

Structures are written as SMILES. Unmarked numbers belong to inactive results. Inconclusive results are not listed. The source made the active and inactive calls. Calls follow the shape of the dose curve; as a rule, active = well fitted curve in the direction sought with a large enough effect in the repeat runs; inconclusive = weak or mixed curves; inactive = no such curve, though single readings can be large; an effect the other way counts as inactive or inconclusive.
% is scaled to controls: 0 for no effect and ±100 for the full control effect.

`CCN1CCN(c2cc(-c3ccc(F)cc3)c3c(n2)CCCCCC3)CC1`: the activity change, negative = cytotoxicity was 2.72% [at 15.8 µM] in assay [1]; 9.2% [at 15.8 µM] in assay [9]; -6.43% [at 15.8 µM] in [15]; 3.49% [at 15.8 µM] in assay [16]; 4.69% [at 19 µM] in [19]. For the same molecule, in [2], the viability change, negative = cytotoxic is 1.26% [at 15.8 µM]. Also, the max response in assay [3] is -18.7%. Moreover, the activity change in assay [4] is 2.45% [at 15.8 µM, hits give high values]; in [17] it was 4.21% [at 15.8 µM, hits give high values]. In addition, the cytotoxicity increase in [5] was 12.3% [at 15.8 µM]; in assay [10], 10% [at 15.8 µM]; in assay [12], 34% [at 15.8 µM]; in [13], -3.6% [at 15.8 µM]; in [18], 2.47% [at 15.8 µM]. In addition, the activity change, negative = cytotoxic in [6] was -10.2% [at 15.8 µM]; in assay [14], -4% [at 15.8 µM]. Besides, the cytotoxicity is 24% [at 15.8 µM] in assay [7] and -0.25% [at 15.8 µM] in assay [11]. Also, the Potency in assay [8] is 11700 nM (active).
`CC(C)c1ccccc1N`: the Potency result in [1], in assay [2], in assay [4], in assay [5], in assay [6] and in assay [7] was “inactive” each time. Also, the Potency result in assay [8], in assay [9], in assay [10], in [11], in assay [12] and in [13] was “inactive” in each case. The Potency entry in assay [14], in [15], in assay [16], in [17] and in assay [18] was “inactive” each time. Also, the max response in assay [3] is 0.54%.
Take `CCCCCCCC/C=C\CCCCCCCC(=O)NCc1ccc(O)c(OC)c1`: the Potency is 1690 nM (active) in assay [1], 4250 nM (active) in assay [3], 2390 nM (active) in [15] and 1510 nM (active) in assay [16]. Further, the Potency entry in assay [2], in [4], in assay [5], in [6], in assay [7] and in [8] was “inactive” in each case. The Potency entry in [9], in [10], in assay [11], in assay [12], in assay [13] and in assay [14] was “inactive” each time. Also, the Potency result in assay [17], in [20], in assay [18] and in assay [19] was “inactive” throughout.
Turning to `CCCCCCCC(OC)OC`, the Potency entry in assay [1], in assay [2], in assay [4], in [5], in assay [6] and in assay [7] was “inactive” each time. For the same molecule, the Potency entry in assay [8], in assay [9], in assay [10], in [11], in assay [12] and in assay [13] was “inactive” each time. Further, the Potency entry in assay [14], in assay [15], in assay [16], in [17], in assay [20] and in assay [18] was “inactive” in each case. In addition, the Potency entry in assay [19] was “inactive”. Further, the max response in assay [3] is 5.48%.
`CCCCCCCC/C=C/CCCOC(C)=O`: the Potency entry in assay [1], in assay [2], in [4], in [5], in assay [6] and in assay [7] was “inactive” in each case. The Potency entry in assay [8], in [9], in assay [10], in [11], in assay [12] and in assay [13] was “inactive” in each case. Moreover, the Potency result in assay [14], in [15], in assay [16], in assay [17], in assay [18] and in assay [19] was “inactive” throughout. Moreover, the max response in [3] is 4.7%.
As to `CCCCCCS`, the Potency entry in assay [1], in assay [2], in assay [4], in assay [5], in assay [6] and in [7] was “inactive” in each case. Also, the Potency result in assay [8], in [9], in assay [10], in [11], in [12] and in assay [13] was “inactive” throughout. The Potency result in assay [14], in assay [15], in assay [16], in [17], in assay [20] and in [18] was “inactive” each time. Also, the Potency entry in assay [19] was “inactive”. Also, the max response in assay [3] was 6.5%.
As to `CCOCN(C(=O)CS(=O)(=O)O)c1c(C)cccc1CC`, the Potency result in assay [1], in [2], in [4], in [5], in [6] and in assay [7] was “inactive” throughout. Besides, the Potency result in [8], in assay [9], in assay [10], in assay [11], in assay [12] and in assay [13] was “inactive” each time. The Potency result in assay [14], in assay [15], in assay [16], in assay [17], in assay [20] and in assay [18] was “inactive” throughout. For the same molecule, in [3], the max response was 8.02%.
In the case of `O=C1OC(=O)c2cccc3cccc1c23`, the Potency result in assay [1], in [2], in assay [4], in [5], in assay [6] and in assay [7] was “inactive” throughout. In addition, the Potency entry in assay [8], in [9], in assay [10], in [11], in [12] and in assay [13] was “inactive” in each case. The Potency entry in assay [14], in [15], in assay [16], in assay [17], in assay [20] and in assay [19] was “inactive” throughout. The max response in [3] was -9.96%.
As for `CCCCCCCCCCCCCOP(=O)(O)O`, the Potency entry in [1], in [2], in assay [4], in [5], in [6] and in assay [7] was “inactive” throughout. Besides, the Potency entry in assay [8], in assay [9], in assay [10], in [11], in assay [12] and in [13] was “inactive” throughout. For the same molecule, the Potency entry in assay [14], in assay [15], in [16], in assay [17], in [20] and in assay [18] was “inactive” throughout. Moreover, the Potency entry in [19] was “inactive”. Besides, the max response in [3] is -0.341%.
With `C=C(C)CCCC`, the Potency entry in assay [1], in assay [2], in assay [4], in assay [5], in [6] and in assay [7] was “inactive” in each case. In addition, the Potency result in [8], in assay [9], in assay [10], in assay [11], in [12] and in [13] was “inactive” each time. The Potency result in assay [14], in [15], in assay [16], in [18] and in assay [19] was “inactive” each time. Also, in assay [3], the max response was 3.81%.
Take `COc1cc(C(=O)NS(=O)(=O)c2ccccc2C)ccc1Cc1cn(C)c2ccc(NC(=O)OC3CCCC3)cc12`: the Potency result in assay [1], in [2], in [4], in assay [5], in [6] and in [7] was “inactive” in each case. Further, the Potency result in assay [8], in [9], in assay [10], in assay [11], in [12] and in assay [13] was “inactive” throughout. For the same molecule, the Potency result in assay [14], in assay [15], in [16], in [17], in [20] and in [18] was “inactive” in each case. Moreover, the max response in assay [3] is -0.13%.

(Values after PubChem BioAssay (Tox21).)
